{"source": "the supplement of paper PMC10681739", "data": [{"target": "RUNX1 (UniProt Q01196)", "sequence (Q01196 whole entry)": "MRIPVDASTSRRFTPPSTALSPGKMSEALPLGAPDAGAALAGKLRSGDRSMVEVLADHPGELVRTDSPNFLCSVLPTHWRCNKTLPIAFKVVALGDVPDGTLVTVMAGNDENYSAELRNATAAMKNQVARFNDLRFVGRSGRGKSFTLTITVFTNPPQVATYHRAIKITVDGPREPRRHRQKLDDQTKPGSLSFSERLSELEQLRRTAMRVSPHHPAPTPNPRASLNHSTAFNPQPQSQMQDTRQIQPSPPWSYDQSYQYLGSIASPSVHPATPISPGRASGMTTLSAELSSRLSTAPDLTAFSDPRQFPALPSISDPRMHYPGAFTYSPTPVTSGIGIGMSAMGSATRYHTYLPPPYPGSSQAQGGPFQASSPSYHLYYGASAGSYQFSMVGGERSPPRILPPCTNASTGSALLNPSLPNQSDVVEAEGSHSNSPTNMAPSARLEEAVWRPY", "assay": "RUNX1 binding intensity (PBM fluorescence) in presence of ETS1, normalised to RUNX1-only experiment (arbitrary fluorescence units); higher = stronger binding", "details": "RUNX1 concentration 2 nM; ETS1 concentration 25 nM", "method": "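Cooperative gcPBM on 36-bp genomic probes with neighbouring ETS1 and RUNX1 sites. Recombinant human RUNX1 (2 nM) was incubated alone or with ETS1 (25 nM) and detected with anti-RUNX1 antibody plus Alexa488 secondary. Values are medians over 4 replicate spots; the RUNX1+ETS1 data were normalised to the RUNX1-only data. The probes sit in constant array flanks that are not printed.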", "values": [{"sequence": "GTGAACTTCCTCCCCCACTGCCTATTTTTACCGCAG", "RUNX1 binding intensity": 3950}, {"sequence": "CACTTCCTATCGCTACATAACAAATTACCACAGACT", "RUNX1 binding intensity": 6310}, {"sequence": "TCCAGCTCCACAGGATGTGGTGAGTGAAGCAGCAAG", "RUNX1 binding intensity": 2380}, {"sequence": "ACAGGCTGTCTGCTTCCGTCAGCGGTTATTCCCTTG", "RUNX1 binding intensity": 1340}, {"sequence": "CACCTCCTCTCCGGATGCGGTTTGTTCTGCTTGTAG", "RUNX1 binding intensity": 6810}, {"sequence": "GCGCCCGGAAGGAAGGCTGGGGTAGGTTGTGGTTTC", "RUNX1 binding intensity": 1140}, {"sequence": "TGCAGTCGTGAAAAAGGAAGTGGTTAAAGTGGATAC", "RUNX1 binding intensity": 1520}, {"sequence": "GCCGGAAGCCACGCAGGGCCACGTCTGCGGTTCTGA", "RUNX1 binding intensity": 1220}, {"sequence": "GCGCCGGTGACGGAAGTGCGGTGTTGAGCGCCGGCG", "RUNX1 binding intensity": 1300}, {"sequence": "AGCACTTCCGTTTGGGCAGGGCTGCGGGCCGGAGGG", "RUNX1 binding intensity": 2130}, {"sequence": "CAGCGGCCGTCGCGGGAAGTGCGGTCGCCGCGGCCA", "RUNX1 binding intensity": 966}, {"sequence": "GGACTCTGGCAGGAAGCTGTTTGTGGTTGTCACACC", "RUNX1 binding intensity": 1150}, {"sequence": "TCATTCTCTGATAAAGGAAGTGGTTACAGCACAATT", "RUNX1 binding intensity": 1270}, {"sequence": "CCAACGAGCACTTCCGCTTCCCGCAGCTCCAGCGGC", "RUNX1 binding intensity": 2650}, {"sequence": "ATTACAGGAAGTATGTCCTCCTCTGCCTAACCACTG", "RUNX1 binding intensity": 1270}, {"sequence": "GCCTGAGCGGAAACCCGGCGCCACCACAAGATGGCA", "RUNX1 binding intensity": 1200}, {"sequence": "GTGAGCCTGTAAAGGAAATTGAGGTTATGTGGCTCA", "RUNX1 binding intensity": 864}, {"sequence": "ACACAAACAGGAAGTGTTTGTGGTCCCTGCCTTTAG", "RUNX1 binding intensity": 1590}, {"sequence": "AAACCCCAAACAGGAAGTGGTAAAGCAACCTGCATC", "RUNX1 binding intensity": 7980}, {"sequence": "AGCGCCGGAAGTGTGTCTGCGTAAAACTGCGGCTCG", "RUNX1 binding intensity": 1520}, {"sequence": "CTTGTGAAATGTATCCTGTGGTTGCCGGCTGAAGTG", "RUNX1 binding intensity": 1380}, {"sequence": "CCCCTCTCTCCCACTTCCTGTGGTCTCAGTCTTTGT", "RUNX1 binding intensity": 4960}, {"sequence": "CCCACCCTCGCCGGAAGCCGAGCGGTTTCTACATCA", "RUNX1 binding intensity": 1540}, {"sequence": "TTCAGGTGACTTCCGGCCGGACCGCTGAGGACGCGG", "RUNX1 binding intensity": 1630}, {"sequence": "GCGCTACAGGAACTTCCTGCGCGGTTGCTGTCGTTG", "RUNX1 binding intensity": 1180}, {"sequence": "AGGAAACCACAAGTTATTCCCTGCAAAGGTCTTGAT", "RUNX1 binding intensity": 6430}, {"sequence": "GGGGACCGGAAAGGGAGGGGTGGGCCGCAGGCGCCG", "RUNX1 binding intensity": 1150}, {"sequence": "CTCCATCTGCCCGGAAAACCGCAGCCGCCCCAACCT", "RUNX1 binding intensity": 34700}, {"sequence": "AGGGGAGGAACCAGGAAGTTGTGGTAAACTGTAGCA", "RUNX1 binding intensity": 2360}, {"sequence": "AGTGCAGAGTGGACAGGATGTGGTGGAGGTGAGAGA", "RUNX1 binding intensity": 1500}, {"sequence": "CGACCGGAACCACTCTGAGGCGCTGCCGCAGACACC", "RUNX1 binding intensity": 1010}, {"sequence": "GCGACCCGACCCGGCGGAAACCACCTCGACAGCCTC", "RUNX1 binding intensity": 941}, {"sequence": "GAGAACTTCCGGTGCGCTCCCCGGGACTGCGGTCCC", "RUNX1 binding intensity": 2780}, {"sequence": "GCTGCCACTTCCCTTGCTTATTTCATGTGGTTTGGA", "RUNX1 binding intensity": 1980}, {"sequence": "GAAGTCACATCCTGTCTGTTGCGGCAGGGCACAGAG", "RUNX1 binding intensity": 1750}, {"sequence": "ACCCTACTTCCGTTGCTGTGTTGCGGAGGTGACCTA", "RUNX1 binding intensity": 1700}, {"sequence": "GTTCCTAGGCAGGCAGGATGTGGCTATAAGCTACAT", "RUNX1 binding intensity": 1150}, {"sequence": "ATAAACAGGAAGCTGAGTATGTGACCACAGACATTC", "RUNX1 binding intensity": 1630}, {"sequence": "GCTCATTTATGCATCCTGTGGTCTGTGTGTGTTTCG", "RUNX1 binding intensity": 1390}, {"sequence": "CCGCGAGCCGTCACTTCCTGTGGGCTGGGCCGAGCC", "RUNX1 binding intensity": 1940}]}]}
